Screening data from PubChem.
Vif inh: blocks HIV Vif function | HEK293T cells, Vif self-association by quenched fluorescence, imaging, 24 h | inhibition, % at 7.49 µM | 340,000 tested, 0.35% active; in the data active means inhibition above about 50%, passing the limit was not always enough
FGF22 binding: FGF22 (human) thermal shift binding | 340,000 tested, 1.5% active | Q9HCT0 | activity (Tm shift, normalised), % at 9.99 µM | AID 651658 | recombinant FGF22 thermal shift, SYPRO orange fluorescence; percent of sucrose octasulfate shift, DMSO zero;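 active means mean Tm shift, scaled 0 neutral to 100 positive control, at about 1.3% or above, every replicate too, limit read from the data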
Target sequence (Q9HCT0 whole entry, looked up): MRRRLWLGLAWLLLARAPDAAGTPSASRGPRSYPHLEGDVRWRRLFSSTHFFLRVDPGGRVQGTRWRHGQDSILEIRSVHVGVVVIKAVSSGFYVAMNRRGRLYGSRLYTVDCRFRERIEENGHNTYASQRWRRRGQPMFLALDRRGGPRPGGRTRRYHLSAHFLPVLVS
CFTR F508del cor: CFTR F508del correction in bronchial cells; CFBE cells, YFP halide quenching; stimulated with forskolin plus potentiator P3; % fluorescence drop versus neutral controls; 350,000 tested, 0.36% active; activity (quench increase), % at 7.58 µM;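 active means mean added fluorescence quench of at least 8% versus neutral control, with both replicates also reaching 8%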;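 further: cells transiently co-express mutant CFTR-F508del with the halide-sensitive YFP; corrector assay measuring rescue of mutant channel to the surface after 24 h compound exposure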
* marks the source's active call; other numbers are inactive results; ! = not confirmed by another sample. Rows were chosen to be rich in hits. Some 1.7% of all compounds tested hit in one or more screens of this group.

COC(c1ccccc1)c1nnc(CCC(=O)N2CCCCCCC2)o1 (configuration not stated) was read as Vif inh 0.8, FGF22 binding 44.2* and CFTR F508del cor -0.8.
For CCCCOc1ccc(C(=O)NCC(=O)OC2CCOC2=O)cc1 (configuration not stated) the results were Vif inh 13.0.
Screening CCOC(=O)[C@@H]1[C@H]2COc3ccccc3[C@@H]2N2C(=O)N(c3ccc(Cl)cc3)C(=O)[C@]12C returned Vif inh 0.1, FGF22 binding 43.6* and CFTR F508del cor -2.1.
Cc1ccc(S(=O)(=O)N2CCCCC2)cc1NC(=O)CSc1nncn1-c1ccccc1 was read as Vif inh 2.5, FGF22 binding 43.2* and CFTR F508del cor 0.1.
For Cc1cc(/C=C2\SC(=S)N(Cc3ccco3)C2=O)c(C)n1-c1cccnc1 the results were Vif inh 187.1*.
`CCCNC(=O)[C@@H]1[C@@H](CO)[C@@H]2Cn3c(ccc(-c4ccncc4)c3=O)[C@H]1N2Cc1ccccc1F` gave FGF22 binding -0.1.
C[C@H](CO)N1C[C@H](C)[C@H](CN(C)C(=O)Nc2cccc3ccccc23)Oc2ccc(NC(=O)Cc3ccccc3)cc2CC1=O was read as FGF22 binding -0.6 and CFTR F508del cor -0.7.
For C[C@]12C(=O)N(c3ccc(Br)cc3)C(=O)N1[C@@H]1c3ccccc3OC[C@@H]1[C@H]2c1ccccc1 the results were Vif inh -13.9, FGF22 binding -0.1 and CFTR F508del cor 1.1.
Screening O=S(=O)(c1cccc(F)c1)N1CCN(Cc2cccc(OCCO)c2)CC1 returned FGF22 binding -0.1 and CFTR F508del cor -1.5.
`CO[C@@H]1CN(C)C(=O)c2cc(NC(=O)c3ccccc3F)ccc2OC[C@H](C)N(C)C[C@H]1C` gave FGF22 binding -0.1 and CFTR F508del cor -0.9.
For CC(C)Oc1ccccc1C1CC(=O)Nc2cc3c(cc21)OCCO3 (configuration not stated) the results were Vif inh -12.2.
`COc1ccccc1N/N=C/c1ccc2c(c1)OCO2` gave Vif inh -3.6, FGF22 binding 44.3* and CFTR F508del cor 1.9.
`NC(=O)c1cccc(-c2ccnc3c2CC(C(=O)NCc2ccco2)O3)c1` (configuration not stated) gave Vif inh -2.5, FGF22 binding -0.1 and CFTR F508del cor -0.6.
`COc1ccc2nc(N/C(N)=N/C(=S)Nc3ccccc3)nc(C)c2c1` gave Vif inh -5.8, FGF22 binding 4.1* and CFTR F508del cor 0.4.
For O=C(N/N=C/c1ccccc1C(=O)O)c1ccccc1Br the results were Vif inh 1.5, FGF22 binding -0.1 and CFTR F508del cor 0.6.
Screening O=c1[nH]cc(F)c(=O)n1C1OC(CO)C(O)C1O (configuration not stated) returned FGF22 binding 0.2 and CFTR F508del cor 1.0.
CCc1ccc(C2C3=C(CCCC3=O)OC3=C2C(=O)CCC3)cc1 was read as Vif inh 3.4, FGF22 binding 43.1* and CFTR F508del cor 1.7.
COc1cc(/C=C2\NC(=S)N(C)C2=O)ccc1O was read as Vif inh 1.0, FGF22 binding 41.6 and CFTR F508del cor -1.5.
CNC[C@H]1Oc2ccc(NC(=O)Cc3cn(C)c4ccccc34)cc2C(=O)N([C@H](C)CO)C[C@@H]1C was read as FGF22 binding 0.4 and CFTR F508del cor -0.2.
Screening COc1cccc(-c2nnc(SC(C(=O)c3c[nH]c4ccccc34)c3ccccc3)n2C)c1 (configuration not stated) returned Vif inh -20.2, FGF22 binding 42.9* and CFTR F508del cor -8.8.
Cc1ccccc1S(=O)(=O)NCC[C@H]1CC[C@@H](NC(=O)C2CCCCC2)[C@H](CO)O1 was read as FGF22 binding 0.1 and CFTR F508del cor 0.6.
`CO[C@@H]1CC[C@@H]2CCN(C)C(=O)C[C@H](c3ccccc3)CN(C)C(=O)c3cccc(C#N)c3OC[C@@H]1O2` gave FGF22 binding 0.0.
O=C(C1CC1)N1CCCCN2[C@H](CO)[C@@H](c3ccc(C#CC4(O)CCCC4)cc3)[C@H]2C1 was read as FGF22 binding -0.4 and CFTR F508del cor -2.1.
COc1ccc2c3c(n(C)c2c1)[C@H](CO)N(CC1CC1)CC31CCN(C(=O)CN2CCOCC2)CC1 was read as FGF22 binding -0.5 and CFTR F508del cor 0.0.
`N#C[C@H]1[C@@H](c2ccccc2-c2cccc(F)c2)[C@@H](CO)N1C(=O)C1CC1` gave CFTR F508del cor 1.9.
Screening C[C@H](CO)N1C[C@H](C)[C@H](CN(C)CC2CC2)Oc2ccc(NC(=O)CCCCCC(=O)Nc3ccccc3N)cc2CC1=O returned FGF22 binding 0.0 and CFTR F508del cor 0.4.
`CC(=O)C1CCC2C3CCC4CC(OC(=O)CCC(=O)O)CCC4(C)C3C(=O)CC12C` (configuration not stated) gave Vif inh -9.6, FGF22 binding 43.8* and CFTR F508del cor 0.4.
For COC(=O)C(CCSC)NC(=O)/C=C/c1ccc(OC)cc1 (configuration not stated) the results were Vif inh -3.7, FGF22 binding 43.5* and CFTR F508del cor 0.1.
CN(C)CC(=O)N[C@H]1CC[C@H](CCn2cc(C3CC3)nn2)O[C@H]1CO was read as FGF22 binding -0.2 and CFTR F508del cor 2.9.
Screening C[C@@H]1CN([C@@H](C)CO)S(=O)(=O)c2ccc(-c3ccc(F)cc3)cc2O[C@H]1CN(C)C(=O)C1CC1 returned CFTR F508del cor -3.8.
`CO[C@H]1CN(C)C(=O)c2cc(NC(C)=O)ccc2OC[C@@H](C)N(Cc2ccccn2)C[C@H]1C` gave FGF22 binding -0.5 and CFTR F508del cor 0.8.
For COc1cc(CCC(=O)OCC(=O)N(CC(C)C)C2CCS(=O)(=O)C2)cc(OC)c1OC (configuration not stated) the results were FGF22 binding 0.0 and CFTR F508del cor 0.8.
Screening COc1ccc2[nH]c3c4c(ccc3c2c1)C(=O)C=CC4=O returned Vif inh 51.5*, FGF22 binding -0.4 and CFTR F508del cor -5.1.
For COc1ccc(CNC(=O)c2ccc[nH]2)cc1 the results were Vif inh 59.6*, FGF22 binding 0.1 and CFTR F508del cor -0.2.
`Cn1cnc2nc[nH]c2c1=S` gave Vif inh -5.6, FGF22 binding -0.3 and CFTR F508del cor 16.0*.
`CCOCC(=O)Nc1ccccc1C(=O)N1CCOCC1` gave Vif inh 8.7, FGF22 binding 44.1* and CFTR F508del cor -4.7.
COc1ccc(C2C3=C(CCCC3=O)Nc3nc(-c4cc(OC)c(OC)c(OC)c4)nn32)cc1OC (configuration not stated) was read as Vif inh 7.8.
Screening COc1cccc(-c2cnc3c(c2)C(=O)N([C@H](C)CO)C[C@@H](C)[C@@H](CN(C)C(=O)Nc2c(C)noc2C)O3)c1 returned FGF22 binding 0.0 and CFTR F508del cor 1.8.
